# From PubChem BioAssay (NCI)
# About 79,000 compounds went through this panel and 15% of them were active in at least one assay; those are over-represented in the sample as a whole. Values without a mark were called inactive. Activity calls are given as the source filed them. Cut-off read from the data, not from the text of the source: active = growth inhibition above about 70%; inactive = the rest.
# Assays:
# [1] = NCI Yeast Anticancer Drug Screen. Data for the rad50EPP+ strain (AID 151);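 note: 0% = growth of vehicle-treated control cultures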; details: S. cerevisiae rad50 mutant strain, hits give high values
# Procedure, shortened: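 rad50EPP+ yeast treated with test compounds. Readout: growth vs vehicle control.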
# [2] = NCI Yeast Anticancer Drug Screen. Data for the mgt1 strain (AID 153); details: S. cerevisiae mgt1 mutant growth inhibition, hits give high values
# Procedure, shortened: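 Growth inhibition relative to vehicle controls was scored for the mgt1 yeast strain after compound exposure.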
# [3] = NCI Yeast Anticancer Drug Screen. Data for the rad50 strain (AID 155);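 note: 0% = growth of vehicle-only cultures of the same strain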; details: S. cerevisiae rad50 strain growth inhibition, hits give high values
# Procedure, shortened: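 Growth of the mutant yeast was measured after compound exposure and referenced to vehicle-treated cultures.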
# [4] = NCI Yeast Anticancer Drug Screen. Data for the mec2-1 strain (AID 157); details: S. cerevisiae mec2-1 strain, hits give high values
# Procedure, shortened: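 Growth inhibition is read against vehicle-treated controls after compound exposure of the mec2-1 yeast strain, which is defective in DNA damage repair or cell cycle control.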
# [5] = NCI Yeast Anticancer Drug Screen. Data for the rad14 strain (AID 159);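 note: 0% = growth of vehicle-treated control cultures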; details: S. cerevisiae rad14 strain growth inhibition, hits give high values
# Procedure, shortened: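 Here, inhibition of yeast growth was measured after compound exposure, using a strain with a genetic defect in DNA damage repair and vehicle-treated cultures as the reference.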
# [6] = NCI Yeast Anticancer Drug Screen. Data for the sgs1 mgt1 strain (AID 161);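 note: 0% = growth of cultures given vehicle only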; details: S. cerevisiae sgs1 mgt1 strain, hits give high values
# Procedure, shortened: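 This yeast growth screen uses a strain with defined DNA-repair lesions; compound-treated growth is compared with vehicle-treated growth.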
# [7] = NCI Yeast Anticancer Drug Screen. Data for the CLN2oe strain (AID 163);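 note: 0% = growth of vehicle-only control cultures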; details: S. cerevisiae CLN2oe strain, hits give high values
# Procedure, shortened: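 Compound-treated yeast; growth vs vehicle ctrl = % inhibition. Genetically altered strain (cell-cycle control).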
# [8] = NCI Yeast Anticancer Drug Screen. Data for the cln2 rad14 strain (AID 165);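 note: 0% = growth equal to vehicle treated cultures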; details: S. cerevisiae cln2 rad14 strain, hits give high values
# Procedure, shortened: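 Growth inhibition, relative to vehicle-treated controls, is the read-out. The test organism is a yeast strain with defined genetic alterations, cln2 rad14.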
# [9] = NCI Yeast Anticancer Drug Screen. Data for the bub3 strain (AID 167); details: S. cerevisiae bub3 mutant strain, hits give high values
# Procedure, shortened: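 Whole-cell yeast assay. The mutant strain was incubated with compounds, and growth inhibition was determined by comparison with vehicle-treated cells.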
# [10] = NCI Yeast Anticancer Drug Screen. Data for the wt2 strain (AID 169);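 note: 0% = growth of vehicle-treated yeast cultures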; details: S. cerevisiae wt2 strain growth inhibition, hits give high values
# Procedure, shortened: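 Compound exposure of yeast; growth compared with vehicle controls; inhibition reported.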
# [11] = NCI Yeast Anticancer Drug Screen. Data for the mlh1 strain (AID 171);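 note: 0% = growth of vehicle-treated control cultures of the same strain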; details: S. cerevisiae mlh1 strain growth inhibition, hits give high values
# Procedure, shortened: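 Compounds are applied to a genetically altered yeast strain, and its growth is compared with that of vehicle-treated cultures to give percent inhibition.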
# [12] = at 5.0 µM (retest, dose inferred, filed as 0.5)
# [13] = at 50.0 µM (retest, dose inferred, filed as 5.0)
smiles,measurement,setting,value
Cn1c(COc2ccc(/C=N/NC(=O)CCC(=O)N/N=C/c3ccc(OCc4c[n+]5ccccc5n4C)cc3)cc2)c[n+]2ccccc12,growth inhibition,[1]; at 1.2 µM,-4%
same,growth inhibition,[1]; at 3.7 µM,-7%
same,growth inhibition,[1]; at 11.0 µM,-18%
same,growth inhibition,[1]; at 33.0 µM,-18%
same,growth inhibition,[1]; at 100.0 µM,45%
same,growth inhibition,[2]; at 1.2 µM,4%
same,growth inhibition,[2]; at 3.7 µM,3%
same,growth inhibition,[2]; at 11.0 µM,4%
same,growth inhibition,[2]; at 33.0 µM,24%
same,growth inhibition,[2]; at 100.0 µM,98% (active)
same,growth inhibition,[3]; at 1.2 µM,1%
same,growth inhibition,[3]; at 3.7 µM,2%
same,growth inhibition,[3]; [12],-11%
same,growth inhibition,[3]; at 11.0 µM,1%
same,growth inhibition,[3]; at 33.0 µM,5%
same,growth inhibition,[3]; [13],55%
same,growth inhibition,[3]; at 50.0 µM,49.1%
same,growth inhibition,[3]; at 100.0 µM,97% (active)
same,growth inhibition,[4]; at 1.2 µM,-2%
same,growth inhibition,[4]; at 3.7 µM,0%
same,growth inhibition,[4]; [12],-10%
same,growth inhibition,[4]; at 11.0 µM,0%
same,growth inhibition,[4]; at 33.0 µM,10%
same,growth inhibition,[4]; [13],12%
same,growth inhibition,[4]; at 50.0 µM,32.1%
same,growth inhibition,[4]; at 100.0 µM,96% (active)
same,growth inhibition,[5]; at 1.2 µM,0%
same,growth inhibition,[5]; at 3.7 µM,-1%
same,growth inhibition,[5]; at 11.0 µM,0%
same,growth inhibition,[5]; at 33.0 µM,7%
same,growth inhibition,[5]; at 100.0 µM,97% (active)
same,growth inhibition,[6]; [12],-1%
same,growth inhibition,[6]; [13],47%
same,growth inhibition,[6]; at 50.0 µM,63.4%
same,growth inhibition,[7]; at 1.2 µM,-5%
same,growth inhibition,[7]; at 3.7 µM,-3%
same,growth inhibition,[7]; at 11.0 µM,-3%
same,growth inhibition,[7]; at 33.0 µM,-5%
same,growth inhibition,[7]; at 100.0 µM,76% (active)
same,growth inhibition,[8]; [12],-8%
same,growth inhibition,[8]; [13],28%
same,growth inhibition,[8]; at 50.0 µM,18.8%
same,growth inhibition,[9]; at 1.2 µM,-3%
same,growth inhibition,[9]; at 3.7 µM,-6%
same,growth inhibition,[9]; [12],-24%
same,growth inhibition,[9]; at 11.0 µM,-6%
same,growth inhibition,[9]; at 33.0 µM,-1%
same,growth inhibition,[9]; [13],33%
same,growth inhibition,[9]; at 50.0 µM,18.9%
same,growth inhibition,[9]; at 100.0 µM,95% (active)
same,growth inhibition,[10]; at 1.2 µM,4%
same,growth inhibition,[10]; at 3.7 µM,5%
same,growth inhibition,[10]; at 11.0 µM,8%
same,growth inhibition,[10]; at 33.0 µM,12%
same,growth inhibition,[10]; at 100.0 µM,99% (active)
same,growth inhibition,[11]; at 1.2 µM,1%
same,growth inhibition,[11]; at 3.7 µM,-2%
same,growth inhibition,[11]; at 11.0 µM,-1%
same,growth inhibition,[11]; at 33.0 µM,8%
same,growth inhibition,[11]; at 100.0 µM,96% (active)
